In PubChem BioAssay (Tox21):
“And” between values parts separate entries of the source, which are not always exact repeats. Equal values may be shown once. Inconclusive results are not listed. The source made the active and inactive calls. The call rests on the fitted dose curve; in most records, active means well fitted curve in the direction sought with a large enough effect in the repeat runs; inconclusive means weak or mixed curves; inactive means no such curve, though single readings can be large; an effect the other way counts as inactive or inconclusive.

Key:
[1] = target: Cytochrome P450 2C9 (Homo sapiens) (UniProt P11712); assay: Cytochrome P450 Family 2 Subfamily C Member 9 (CYP2C9) small molecule antagonists: luciferase reporter qHTS assay (AID 1671198)
Summary of the method: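 P450-Glo proluciferin substrate with CYP2C9 enzyme; 10 min RT preincubation, then NADPH regeneration 1 h at 37C; luciferin detection reagent 20 min RT, luminescence in relative luminescence units.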

[2] = target: Cytochrome P450 1A2 (Homo sapiens) (UniProt P05177); assay: Cytochrome P450 Family 1 Subfamily A Member 2 (CYP1A2) small molecule antagonists: luciferase reporter qHTS assay (AID 1671199)
Summary of the method: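 P450-Glo CYP1A2, 1536-well qHTS: enzyme/proluciferin substrate + cpd (DMSO), 10 min RT; NADPH regen, 1 h RT; detection reagent, 20 min; luminescence, RLU.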

[3] = target: Voltage-gated inwardly rectifying potassium channel KCNH2 (Homo sapiens) (UniProt Q12809); assay: Human Ether-a-go-go-Related Gene (hERG) channel small molecule antagonists: fluorescence cell-based qHTS assay (AID 1671200)
Summary of the method: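 In this thallium-flux screen, overnight-cultured U2OS cells bearing the channel are dye-loaded in darkness for an hour, rested 10 min at room temperature, and then monitored kinetically at 480/540 nm for two minutes post-stimulus.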

[4] = target: Cytochrome P450 3A4 (Homo sapiens) (UniProt P08684); assay: Cytochrome P450 Family 3 Subfamily A Member 4 (CYP3A4) small molecule antagonists: luciferase reporter qHTS assay (AID 1671201)
Summary of the method: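 CYP3A4 activity was followed with a P450-Glo proluciferin substrate. Test compounds in DMSO were preincubated 10 min; NADPH regeneration then ran 1 h, and light output was read 20 min after detection reagent.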
Further: nearly all actives have a fitted effect of over 50% in size.
Potency means the concentration at half of the fitted maximal effect.

Cytochrome P450 3A4 (Homo sapiens), sequence (P08684 whole entry, looked up): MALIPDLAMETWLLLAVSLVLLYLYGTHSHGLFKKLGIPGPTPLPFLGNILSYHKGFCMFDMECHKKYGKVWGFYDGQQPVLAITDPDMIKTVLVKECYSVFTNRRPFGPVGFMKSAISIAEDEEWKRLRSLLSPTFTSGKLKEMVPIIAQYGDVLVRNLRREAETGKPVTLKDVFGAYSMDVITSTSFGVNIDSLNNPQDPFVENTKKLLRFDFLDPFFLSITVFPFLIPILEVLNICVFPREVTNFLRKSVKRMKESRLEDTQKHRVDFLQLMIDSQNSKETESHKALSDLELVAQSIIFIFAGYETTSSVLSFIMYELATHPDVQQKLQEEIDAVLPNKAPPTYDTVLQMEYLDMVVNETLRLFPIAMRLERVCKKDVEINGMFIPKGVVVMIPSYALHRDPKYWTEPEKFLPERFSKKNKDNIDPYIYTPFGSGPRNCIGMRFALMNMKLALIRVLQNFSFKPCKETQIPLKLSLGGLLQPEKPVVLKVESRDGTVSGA
Cytochrome P450 2C9 (Homo sapiens), sequence (P11712 whole entry, looked up): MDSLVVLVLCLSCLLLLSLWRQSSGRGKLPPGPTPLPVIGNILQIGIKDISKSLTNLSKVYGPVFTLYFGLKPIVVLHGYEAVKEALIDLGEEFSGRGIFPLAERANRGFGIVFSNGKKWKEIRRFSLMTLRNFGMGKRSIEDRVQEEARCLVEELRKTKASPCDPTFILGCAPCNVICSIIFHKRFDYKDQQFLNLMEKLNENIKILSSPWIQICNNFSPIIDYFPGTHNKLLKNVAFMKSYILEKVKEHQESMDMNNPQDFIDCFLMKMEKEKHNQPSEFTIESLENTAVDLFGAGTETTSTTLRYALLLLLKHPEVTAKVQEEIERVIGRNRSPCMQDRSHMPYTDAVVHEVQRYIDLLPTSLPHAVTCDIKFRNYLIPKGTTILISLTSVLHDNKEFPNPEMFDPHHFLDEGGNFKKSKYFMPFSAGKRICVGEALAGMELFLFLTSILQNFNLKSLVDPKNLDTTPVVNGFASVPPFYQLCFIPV
Voltage-gated inwardly rectifying potassium channel KCNH2 (Homo sapiens), sequence (Q12809 whole entry, looked up): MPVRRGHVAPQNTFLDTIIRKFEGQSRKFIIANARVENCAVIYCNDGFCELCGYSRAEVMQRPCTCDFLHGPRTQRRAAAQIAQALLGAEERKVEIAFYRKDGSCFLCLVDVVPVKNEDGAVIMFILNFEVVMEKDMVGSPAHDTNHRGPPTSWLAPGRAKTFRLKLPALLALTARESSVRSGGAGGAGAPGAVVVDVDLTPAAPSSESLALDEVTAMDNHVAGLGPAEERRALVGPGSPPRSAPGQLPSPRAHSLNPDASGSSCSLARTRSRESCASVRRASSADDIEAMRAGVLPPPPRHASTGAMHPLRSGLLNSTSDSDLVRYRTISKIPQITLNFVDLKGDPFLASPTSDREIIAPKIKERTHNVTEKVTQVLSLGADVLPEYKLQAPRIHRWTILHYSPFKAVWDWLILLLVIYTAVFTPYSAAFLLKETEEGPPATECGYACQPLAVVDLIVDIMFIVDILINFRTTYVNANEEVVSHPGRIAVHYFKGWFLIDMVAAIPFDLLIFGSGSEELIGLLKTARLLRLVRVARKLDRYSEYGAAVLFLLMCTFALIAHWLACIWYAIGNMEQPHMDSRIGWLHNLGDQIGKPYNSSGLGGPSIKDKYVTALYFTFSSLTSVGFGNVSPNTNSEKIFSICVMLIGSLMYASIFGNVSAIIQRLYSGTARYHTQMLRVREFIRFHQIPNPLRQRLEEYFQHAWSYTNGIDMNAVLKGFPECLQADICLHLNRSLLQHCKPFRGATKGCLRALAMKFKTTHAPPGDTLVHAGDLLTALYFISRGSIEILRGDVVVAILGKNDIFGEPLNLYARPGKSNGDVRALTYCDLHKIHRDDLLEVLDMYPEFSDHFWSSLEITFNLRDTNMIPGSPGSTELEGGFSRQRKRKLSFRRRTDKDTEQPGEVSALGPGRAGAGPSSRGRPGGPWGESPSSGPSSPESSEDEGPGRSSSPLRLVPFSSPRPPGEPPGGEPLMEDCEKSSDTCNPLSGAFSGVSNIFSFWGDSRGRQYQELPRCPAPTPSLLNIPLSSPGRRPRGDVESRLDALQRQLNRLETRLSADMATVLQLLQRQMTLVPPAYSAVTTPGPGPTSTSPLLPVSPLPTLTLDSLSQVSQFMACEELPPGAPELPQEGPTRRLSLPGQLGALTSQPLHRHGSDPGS
Cytochrome P450 1A2 (Homo sapiens), sequence (P05177 whole entry, looked up): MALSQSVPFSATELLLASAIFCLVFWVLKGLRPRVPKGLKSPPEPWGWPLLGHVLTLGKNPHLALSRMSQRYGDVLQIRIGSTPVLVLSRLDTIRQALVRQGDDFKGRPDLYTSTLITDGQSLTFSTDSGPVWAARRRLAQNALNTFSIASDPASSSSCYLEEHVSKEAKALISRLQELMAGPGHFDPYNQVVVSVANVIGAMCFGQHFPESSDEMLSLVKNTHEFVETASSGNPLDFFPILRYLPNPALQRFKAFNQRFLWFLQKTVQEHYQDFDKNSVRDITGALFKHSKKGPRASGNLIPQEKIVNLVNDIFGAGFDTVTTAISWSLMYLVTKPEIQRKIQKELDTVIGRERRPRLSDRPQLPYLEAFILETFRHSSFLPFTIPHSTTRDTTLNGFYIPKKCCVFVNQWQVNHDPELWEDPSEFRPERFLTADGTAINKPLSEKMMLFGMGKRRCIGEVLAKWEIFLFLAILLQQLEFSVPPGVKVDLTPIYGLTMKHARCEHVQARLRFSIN

Row | SMILES | Potency [1] | Potency [2] | Potency [3] | Potency [4]
1 | CCOC(=O)O[C@]1(C(=O)OCCl)CC[C@H]2[C@@H]3CCC4=CC(=O)C=C[C@]4(C)[C@H]3[C@@H](O)C[C@@]21C | inactive |  |  | 
2 | Fc1ccc([C@@H]2CCNC[C@H]2COc2ccc3c(c2)OCO3)cc1 | inactive |  |  | 
3 | CCCC(=O)OC[C@@H](OC(=O)CCC)[C@@H](OC(=O)CCC)[C@H](Cn1c2nc(=O)[nH]c(=O)c-2nc2cc(C)c(C)cc21)OC(=O)CCC | 13.8 µM (active) | inactive |  | 
4 | CCOC(=O)/C=C(C)/C=C/C=C(C)/C=C/c1c(C)cc(OC)c(C)c1C | 6.17 µM (active) | 24.5 µM (active) |  | 
5 | CC(C)(C)NC(=O)[C@@H]1C[C@@H]2CCCC[C@@H]2CN1C[C@@H](O)[C@H](Cc1ccccc1)NC(=O)[C@H](CC(N)=O)NC(=O)c1ccc2ccccc2n1 | 40.4 µM (active) |  |  | 
6 | CCCC1O[C@@H]2C[C@H]3[C@@H]4CCC5=CC(=O)C=C[C@]5(C)[C@H]4[C@@H](O)C[C@]3(C)[C@]2(C(=O)CO)O1 (stereo partly specified) | 39.9 µM (active) and 35.6 µM (active) | inactive | inactive | 
7 | CC(C)n1nc(-c2cc3cc(O)ccc3[nH]2)c2c(N)ncnc21 | 2.45 µM (active) | 3.63 µM (active) | inactive | 
8 | O=C1Cc2cc(CCN3CCN(c4nsc5ccccc45)CC3)c(Cl)cc2N1 | 27.5 µM (active) |  |  | 
9 | CCCCCCCCOc1ccccc1C(=O)Nc1ccc(C(=O)OCC[N+](C)(CC)CC)cc1 | 4.36 µM (active) |  |  | 
10 | Oc1ccc2c(c1)-c1ccccc1C2 | 39.9 µM (active) | 5.03 µM (active) | inactive | 
11 | Nc1nc2ccccc2n1Cc1ccc(F)cc1 | inactive | 24.5 µM (active) |  | 
12 | CCC(CN)=C(c1ccccc1)c1ccccc1 | 15.5 µM (active) |  |  | 
13 | COc1ccc(C(=O)/C(Br)=C\C(=O)O)cc1 | 25.2 µM (active) |  |  | 
14 | COCCCC/C(=N\OCCN)c1ccc(C(F)(F)F)cc1 | 3.89 µM (active) | 0.204 µM (active) |  | 
15 | CC(C)(C)CC(C)(C)c1ccc(O)c(Cc2ccc(Cl)cc2Cl)c1 | 5.49 µM (active) | 15.5 µM (active) | inactive | 
16 | CN(C)CCCOC1(Cc2ccccc2)CCCCCC1 | inactive | inactive |  | 
17 | CCCCCOc1ccccc1/C(=C\SC)n1ccnc1 | 5.49 µM (active) | 2.29 µM (active) |  | 
18 | CC[C@H](c1ccc(O)cc1)[C@@H](CC)c1ccc(O)cc1 | 39.9 µM (active) and 30.9 µM (active) | inactive | inactive | 
19 | CCCCN(CCCC)c1ccc(C(=O)c2ccccc2C(=O)O)c(O)c1 | 6.39 µM (active) | 63.9 µM (active) |  | 
20 | Cc1[nH]cnc1C[C@H]1CCc2c(C)c3ccccc3n2C1=O | 0.49 µM (active) | 1.74 µM (active) |  | 
21 | CN(C/C=C/C#CC(C)(C)C)Cc1cccc2ccccc12 | 15.5 µM (active) | 17.4 µM (active) |  | 
22 | Oc1ccc(Cl)cc1Sc1cc(Cl)ccc1O | 10 µM (active) and 7.76 µM (active) | 35.5 µM (active) and 27.5 µM (active) | inactive | 
23 | O=C(NOCC1CC1)c1ccc(F)c(F)c1Nc1ccc(I)cc1Cl | 0.55 µM (active) | 15.5 µM (active) |  | 
24 | Cc1ccc(-n2nc(C(C)(C)C)cc2NC(=O)Nc2ccc(OCCN3CCOCC3)c3ccccc23)cc1 | 6.92 µM (active) |  |  | 

Row | SMILES | Potency [1] | Potency [2] | Potency [3] | Potency [4]
25 | CCCCC(CC)CN=C(N)NC(N)=NCCCCCCN=C(N)NC(N)=NCC(CC)CCCC (stereo unspecified) | 17.4 µM (active) | 32.3 µM (active) |  | 
26 | O=C(N/N=C/c1ccccc1O)c1ccncc1 | 2.19 µM (active) | 0.575 µM (active) |  | 
27 | CC(C)C(C)(C)C(C)(C)C(C)(C)S | 46.1 µM (active) |  |  | 
28 | Cn1cc(C(=O)[C@@H]2CCc3nc[nH]c3C2)c2ccccc21 | inactive | 17.4 µM (active) |  | 
29 | CC(C)OC(=O)c1cc2c(OCC(O)CNC(C)(C)C)cccc2[nH]1 (stereo unspecified) | inactive | inactive |  | 
30 | C[C@@H](NCCCc1cccc(C(F)(F)F)c1)c1cccc2ccccc12 | inactive |  |  | 
31 | CCCCN1CCCC[C@H]1C(=O)Nc1c(C)cccc1C | inactive |  |  | 
32 | CC1=C(C(=O)OC(C)C)C(c2cccc([N+](=O)[O-])c2)C(C(=O)OC2CN(C(c3ccccc3)c3ccccc3)C2)=C(N)N1 (stereo unspecified) | 1.38 µM (active) |  |  | 
33 | Cc1cc(O)c2ccccc2c1O | 12.3 µM (active) | 1.23 µM (active) | 3.38 µM (active) | 
34 | CCCCCCC[N+](CC)(CC)CCCCc1ccc(Cl)cc1 | inactive | inactive |  | 
35 | CCN(C(=O)N(CC)c1ccccc1)c1ccccc1 | 7.1 µM (active) | inactive | inactive | 
36 | N#CC1(c2ccc(F)cc2)CCC(=O)CC1 | inactive | inactive | inactive | inactive
37 | CCCCCCCCCCCCCCCCCC[N+](C)(C)Cc1ccccc1 | 40.3 µM (active) | 80.4 µM (active) | 2.78 µM (active) | 40.3 µM (active)
38 | C[n+]1ccn(Cc2ccccc2)c1 | inactive | inactive | inactive | inactive
39 | Cc1cc(O)c(Cl)c(C)c1Cl | inactive | 17.8 µM (active) | inactive | 
40 | C[C@@H]1C[C@H]2[C@@H]3CCC4=CC(=O)C=C[C@]4(C)[C@@]3(Cl)[C@@H](O)C[C@]2(C)[C@@]1(OC(=O)c1ccco1)C(=O)CCl | 8.71 µM (active) | inactive | inactive | 
41 | Cc1c(C)c2c(c(C)c1O)CCC(C)(COc1ccc(CC3SC(=O)NC3=O)cc1)O2 (stereo unspecified) | 5.03 µM (active) and 4.9 µM (active) | inactive | inactive | 
42 | Clc1ccc(C(Cn2ccnc2)OCc2ccc(Sc3ccccc3)cc2)c(Cl)c1 (stereo unspecified) | 2.75 µM (active) | 15.5 µM (active) | 9.52 µM (active) | 
43 | Oc1cc2ccccc2c2ccccc12 | 5.03 µM (active) | 0.0502 µM (active) | inactive | 6.33 µM (active)
44 | N#CSc1ccc(N)c([N+](=O)[O-])c1 | 40.2 µM (active) | 1.6 µM (active) | inactive | 
45 | COC(=O)C1=C(C)NC(C)=C(C(=O)OCCc2ccc(N3CCN(C(c4ccccc4)c4ccccc4)CC3)cc2)C1c1cccc([N+](=O)[O-])c1 (stereo unspecified) | 0.436 µM (active) | 14.4 µM (active) | inactive | 
46 | O=C(NO)C1(NS(=O)(=O)c2ccc(Oc3ccc(F)cc3)cc2)CCOCC1 | 56.4 µM (active) | inactive | inactive | 
47 | O=C(Nc1cccc([N+](=O)[O-])c1)c1cc2ccccc2cc1O | 17.8 µM (active) | 3.56 µM (active) | inactive | 
48 | CCCCCCCCOC(=O)c1ccc(O)cc1 | 31.6 µM (active) and 35.6 µM (active) | 19.9 µM (active) and 12.6 µM (active) | inactive | 

Row | SMILES | Potency [1] | Potency [2] | Potency [3] | Potency [4]
49 | N/C(=N\N=C\c1ccc(Cl)cc1)N/N=C/c1ccc(Cl)cc1 | 13.8 µM (active) | 3.63 µM (active) | 2.39 µM (active) | 
50 | O=c1c(-c2ccccc2)c1-c1ccccc1 | 17.4 µM (active) | 1.15 µM (active) | inactive | 
51 | COc1cc(-c2ccc(N=C=O)c(OC)c2)ccc1N=C=O | inactive | inactive | inactive | 
52 | CC[C@@]1(O)C(=O)OCc2c1cc1n(c2=O)Cc2cc3c(CN(C)C)c(O)ccc3nc2-1 | inactive | inactive | inactive | 
53 | Cc1cccc(N(C)C(=S)Oc2ccc3c(c2)C2CCC3C2)c1 (stereo unspecified) | 15.5 µM (active) | 9.11 µM (active) | inactive | 
54 | COc1ccc(CN2CCN(C(c3ccc(F)cc3)c3ccc(F)cc3)CC2)c(OC)c1OC | 11 µM (active) | inactive | 0.674 µM (active) | 
55 | Oc1cccc(-c2c3nc(c(-c4cccc(O)c4)c4ccc([nH]4)c(-c4cccc(O)c4)c4nc(c(-c5cccc(O)c5)c5ccc2[nH]5)CC4)C=C3)c1 | 13.8 µM (active) | inactive | inactive | 
56 | ON=C1CCCC1 | 41.3 µM (active) | 36.8 µM (active) | inactive | 
57 | O=c1cccccc1O | inactive | inactive | inactive | inactive
58 | C[C@H]1[C@H]2CC[C@H]3[C@@H]4CC=C5C[C@@H](N(C)C)CC[C@]5(C)[C@H]4CC[C@]23CN1C | inactive | inactive | inactive | 
59 | OCCCCCCCCCCCCBr | inactive | 40.5 µM (active) | inactive | inactive
60 | OCCN1CCN(CC/C=C2/c3ccccc3Sc3ccc(C(F)(F)F)cc32)CC1 | inactive | 19.5 µM (active) | 2.13 µM (active) | 
61 | C/C(=C(/OCCOc1ccc(Cl)cc1)c1ccc(Cl)cc1Cl)n1ccnc1 | 0.871 µM (active) | 2.29 µM (active) | 6.74 µM (active) | 
62 | COc1c(C)c2c(c(O)c1C/C=C(\C)CCC(=O)O)C(=O)OC2 | inactive | inactive | inactive | inactive
63 | Cc1cccc(CN2CCN(C(c3ccccc3)c3ccc(Cl)cc3)CC2)c1 (stereo unspecified) | 13.8 µM (active) | inactive | 2.39 µM (active) | 
64 | CCCCCCCCCCCCCCCC[N+](C)(C)CCN(Cc1ccc(OC)cc1)c1ncccn1 | 30.9 µM (active) | inactive | 0.338 µM (active) | 
65 | CNc1ccc(O)cc1 | 22.4 µM (active) | 63.2 µM (active) | inactive | 25.1 µM (active)
66 | Cc1cc2c(cc1C(F)(F)F)N(C(=O)Nc1ccc(Oc3cccnc3C)nc1)CC2 | 11.4 µM (active) | 72.1 µM (active) | inactive | 20.3 µM (active)
67 | CCC(C)Nc1ccc(NC(C)CC)cc1 (stereo unspecified) | 5.12 µM (active) | 40.7 µM (active) | 7.91 µM (active) | 8.12 µM (active)
68 | Cc1onc(-c2c(Cl)cccc2Cl)c1C(=O)N[C@@H]1C(=O)N2[C@@H]1SC(C)(C)[C@@H]2C(=O)O | 13.8 µM (active) | inactive | inactive | 
69 | Nc1cc(C(F)(F)F)ccc1S | 2.19 µM (active) | 12.3 µM (active) | inactive | 
70 | CCCC(c1cc(C(C)(C)C)c(O)cc1C)c1cc(C(C)(C)C)c(O)cc1C | 3.6 µM (active) |  | inactive | 5.09 µM (active)
